# Screening results (PubChem)
# VACV Venus inh: inhibitors of vaccinia virus (Venus reporter) | 330,000 tested, 0.46% active | Potency, µM (doses to about 36.5 µM), without a hit: at the highest dose activity change, negative = inhibition, actives largely listed as inhibitors | Vaccinia virus Venus reporter expression, fluorescence | AID 720580; calls by dose curve; tested in A549 cells; note: potency is the fitted concentration of half-maximal effect; nearly all actives have a fitted effect of over 30% in size
# Lassa entry inh: inhibitors of Lassa virus binding or cell entry; Lassa virus pseudotype entry inhibition, cell reporter; Potency, µM (titrated, usually from 37.9 µM), inactives show top-dose activity change, negative = inhibition, most hits filed as inhibitors; 300,000 tested, 1.2% active; calls by dose curve; tested in HEK293 cells; note: potency is the fitted concentration of half-maximal effect; nearly all actives have a fitted effect of over 50% in size
# Marburg entry inh: blocks Marburg virus binding to or entry into cells; Potency, µM (doses to about 37.8 µM), for the others: top-dose activity change, negative = inhibition, most hits filed as inhibitors; 300,000 tested, 1.8% active; Marburg virus pseudotyped entry inhibition, cell reporter; AID 540276; calls by dose curve; tested in HEK293 cells; note: potency is the fitted concentration of half-maximal effect
# FMDV inh: blocks foot and mouth disease virus; FMDV antiviral cell-based qHTS; Potency, µM (titrated, usually from 57.9 µM), inactives show at the top dose activity change, negative = inhibition, hits mostly inhibitors; 410,000 tested, 1.2% active; calls by dose curve; tested in HEK293T cells; note: read-out not given here; potency is the fitted concentration of half-maximal effect; nearly all actives have a fitted effect of over 45% in size
# HCMV inh: human cytomegalovirus inhibition. HFF cells, HCMV-luciferase reporter, 72 h; hits give low values. activity change, negative = inhibition, % at 57.5 µM. 410,000 tested, 4.5% active. AID 1259415; in the data active = activity change below about -60%; inconclusive = no clear call, values can overlap the other calls; inactive = above about -39%
#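 Human foreskin fibroblasts infected with luciferase-reporter HCMV at MOI 1 PFU/cell, compounds at two doses. Luciferase measured 72 h post infection; normalized to buffer-only basal and Salinomycin (10uM) controls.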
# Vaccinia mCherry: inhibitors of vaccinia virus infection (mCherry reporter signal) | 310,000 tested, 0.63% active | Potency, µM (titrated, usually from 36.5 µM), for inactives: at the top dose activity change, negative = inhibition, most hits filed as inhibitors | Vaccinia virus mCherry reporter infection, fluorescence; calls by dose curve; tested in A549 cells; note: potency is the fitted concentration of half-maximal effect; nearly all actives have a fitted effect of over 35% in size
# The depositor's hits bear a star; i = inactive; ? = inconclusive; . = no result given; [ ] = remark or other dose. Most compounds without a hit are left out; they make up all but 6.5% or so of the library. % is set by controls: 0 for no effect and ±100 for the full control effect.
SMILES,VACV Venus inh,Lassa entry inh,Marburg entry inh,FMDV inh,HCMV inh,Vaccinia mCherry
Cc1ccsc1C(=O)N1CCN(c2ncccn2)CC1,.,.,.,-10%,-29,.
COCc1ccc(C(=O)NC2CCCc3c2cnn3-c2ccc(C)c(C)c2)o1 (stereo not given),.,.,.,?,-77*,.
Cc1ccc(-n2c(-c3ccccc3)c[n+]3c2CCc2ccccc2-3)c(C)c1,?,1µM*,?,2.8µM*,-97*,?
CC(C)(C)c1ccc(OCC(=O)O)cc1,.,10%,?,18%,-28,.
COc1ccccc1C(=O)NCc1ccccc1,.,1%,11%,61%,-26,.
CCOC(=O)C(NCc1ccc2c(c1)OCO2)(NC(=O)c1ccccc1)C(F)(F)F (stereo not given),-12%,-12%,6%[46.1 µM],-20%,-61*,-14%
CCN(CC)CCCn1c(C)cc2c(c1=O)[C@@H](c1cccc(Cl)c1)C(C#N)=C(N)O2,.,.,11µM*,.,.,.
O=C(c1ccccn1)N(CCO)C(c1ccccc1)c1nc2ccccc2[nH]1 (stereo not given),.,.,.,.,23,.
Cc1c(C(=O)NCC(c2ccco2)N2CCCC2)sc2ccccc12 (stereo not given),-8%,-1%[46.1 µM],11µM*,14%,-5,-5%
CCOC1=C2[C@H](c3ccccc3)N(S(=O)(=O)c3ccc(C)cc3)[C@H](C(C)C)[C@H]2C(C#N)(C#N)C(C#N)(C#N)C1,.,.,.,.,-76*,.
COC(=O)C1=CN(CCCN2CCCC2=O)C=C(C(=O)OC)C1c1ccccc1C(F)(F)F,-13%,?,-7%,-20%,-65*,.
CCN(CC)CCCCCCCCOC(=O)c1cc(OC)c(OC)c(OC)c1,?,?,23µM*,-8%,29,?
CC(=O)OC[C@H]1O[C@H](C#Cc2ccc(C)cc2C)C=C[C@@H]1OC(C)=O,.,.,-2%[14.2 µM],.,.,.
Cc1ccc(C)c(CN2CCC(CNC(=O)c3cc4ccc5cccnc5c4[nH]3)CC2)c1,-19%,-9%[46.1 µM],.,-5%,?,?
COC(=O)C(N)(c1ccccc1)C(Nc1cccc(OC)c1)c1ccccc1 (stereo not given),.,.,.,.,17,.
NC(=S)NN=C1CCCCCCCCCC1,?,-16%,-2%,?,-39,?
CCCCC[C@]12Cc3cc(OC)c(OC)cc3[C@H](O1)c1c(cc(C)n(-c3ccccc3)c1=O)O2,.,.,31%[14.2 µM],.,.,.
CCNc1nc(-c2sc(NC(=O)C(C)(C)C)nc2C)c(-n2cc(-c3ccccc3)nn2)s1,?,.,.,?,-70*,?
CCOC(=O)N1CCN(C(=O)COC(=O)c2cc(Cl)cc(Cl)c2)CC1,-1%,3%,-11%,-7%,20,-5%
OC1(CNCc2cn[nH]c2-c2cc3ccccc3o2)CCCCC1,-7%,-30%,7.9µM*,-25%,12,-5%
O=C(/C=C/c1ccc(S(=O)(=O)N2CCOCC2)cc1)N1CCN(c2ccc(F)cc2)CC1,-26%,?,?,?,-63*,?
FC(F)Oc1ccc(NC(=S)NC23CC4CC(CC(C4)C2)C3)cc1,-22%,2.5µM*,-29%[46.1 µM],?,-37,-3%
C[C@H]1C(=O)N(C)CCN1C(=O)c1ccc(OC2CCN(CCc3ccccc3)CC2)cc1,-19%,.,.,-12%,-30,-6%
COc1cc(S(=O)(=O)N2CCOCC2)ccc1NC(=O)COC(=O)CC12CC3CC(CC(C3)C1)C2,.,16µM*,-65%,-16%,?,.
O=C1[C@@H]2CC=C(Cl)C[C@H]2C(=O)N1CNc1ccccn1,.,.,8%,.,.,.
SMILES,VACV Venus inh,Lassa entry inh,Marburg entry inh,FMDV inh,HCMV inh,Vaccinia mCherry
CC(=O)N1CCN(c2ccc(Nc3ncnc4c3oc3ccccc34)cc2)CC1,?,?,?,28µM*,?,-14%[1.46 µM]
Clc1cccc2c1Sc1ccccc1CC2N1CCNCC1 (stereo not given),?,5.2µM*,?,-22%,?,?
COc1ccc(OC)c(NC(=O)CSc2nnc3ccc(-c4ccccn4)nn23)c1,-18%,22%,11%,-22%,-11,0%
Cc1cc(C)c2nc(SCC(=O)N3CC(=O)Nc4ccccc43)c(C#N)cc2c1,?,?,?,?,-88*,?
O=C(NCc1ccc(F)cc1Cl)c1ccc(CSCc2ccccc2Cl)o1,-7%,-27%[46.1 µM],.,-16%,?,-14%
COc1ccc(CCNc2ncnc3cc(OC)c(OC)cc23)cc1OC,-21%,?,?,20µM*,-21,i
Cc1ccc(S(=O)(=O)Nc2ccc3c(c2)CC(=O)N([C@H](C)CO)C[C@@H](C)[C@H](CN(C)Cc2ccc(-c4ccccc4)cc2)O3)cc1,?,.,.,-21%,.,?
CCn1cnc2c(=O)oc3ccc(S(=O)(=O)Nc4ccc(OC)cc4)cc3c21,-3%,?,5%[46.1 µM],-12%,-2,-3%
COC(=O)CSc1cnc2ccccc2n1,9%,12%,21%,-20%,94,0%
CCO[C@@H]1C[C@@]1(C=C[C@@H](C)[C@H](OC)c1ccccc1Br)C(=O)OC,.,.,-14%[14.2 µM],.,.,.
Cc1cc2nc(/N=C(\N)NC(=O)C(C)C)nc(C)c2cc1C,1µM*,?,?,-27%,-28,?
CCOC(=O)c1sc2nc(CC(=O)OC)nc(NCCN(CC)CC)c2c1C,-26%,-15%,?,-11%,-31,-19%
COc1ccc(CCNC(=O)C(=O)NCC(c2ccco2)S(=O)(=O)c2ccccc2)cc1OC (stereo not given),-7%,-12%[46.1 µM],.,?,42,i
O=[N+]([O-])c1cccnc1N/N=C/c1ccccc1O,13%,?,?,3%,-97*,?
CCOc1cc(CNCCO)cc(Br)c1OCc1ccccc1Cl,10µM*,?,16µM*,13µM*,-3,-9%[1.46 µM]
Cc1nn(-c2ccccc2)cc1/C=N/NC(N)=S,?,9%,-8%,49%,7,11µM*
CC(C)(C)C(=O)N(Cc1ccc(Cl)cc1)c1cnccn1,-25%,.,.,?,-64*,-17%
N/C(Cc1ccc(Cl)cc1)=N\OC(=O)c1cccc2ccccc12,-13%,12µM*,?,?,-19,-16%
O=C(CN1CCOCC1)NN=Cc1ccc([N+](=O)[O-])o1,-7%,.,.,-20%,-10,3%
COc1ccc(N=C2NC(=O)/C(=C\C=C\c3ccccc3)S2)cc1,-10%,?,-2%[46.1 µM],-5%,-25,0%
O=C(NCCCn1ncc2ccccc21)c1cc(COc2c(F)cccc2F)on1,-7%,-23%[46.1 µM],?,-3%,-25,i
CCc1ccc(Cn2c(CNS(=O)(=O)c3ccc([N+](=O)[O-])cc3)nc3cccnc32)cc1,2%,-22%[46.1 µM],.,59%,13,-9%
CNC(=O)C(=O)N1CCC2(CC1)OCCN2S(=O)(=O)c1ccc(C)cc1,-1%,-3%,12%[46.1 µM],-11%,-11,i
CCN1C(=NCc2ccc(OC)cc2)NC(c2cccc(C(F)(F)F)c2)C(C(=O)OC)=C1C (stereo not given),.,.,13%[14.2 µM],.,.,.
Cc1ccccc1-c1nnc(SCC(=O)Nc2cccnc2Cl)o1,-12%,2µM*,?,44%,48,-16%
CN(C)S(=O)(=O)Oc1cccc(C(=O)Nc2ccc(Cl)cc2)c1,.,15µM*,?,-29%,-29,.
Cc1csc(N/N=C/c2ccccn2)n1,?,?,?,?,-103*,?
COC[C@H]1O[C@H](c2ccccc2)C=C[C@H]1OCc1cccc(Br)c1,.,.,-15%[14.2 µM],.,.,.
